Screening data from PubChem.
ELG1 DNA repair: ELG1-dependent DNA repair inhibition; Potency, µM (series often up to 46.1 µM), without a hit: at the top dose activity change, negative = inhibition, most hits filed as inhibitors; HEK293T ELG1-luciferase reporter, luminescence, 16 h; DNA damage induced by 5-fluorouridine; AID 504467; 2.3% of 330,000 active; further: on the % scale 0 is the no-effect control and ±100 the full control effect; nearly all actives have a fitted effect of over 55% in size
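DMSO vehicle served as the neutral condition. Each well held 2,000 cells given 5-fluorouridine plus compound; after 16 hr at 37 °C/5% CO2, ONE-Glo was added and luciferase measured 30 min later.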
KB-3-1 cytotox: KB-3-1 parental cell cytotoxicity; KB-3-1 viability, CellTiter-Glo ATP luminescence, 72 h; Potency, µM (top dose mostly 46.1 µM), hits mostly cytotoxic; 1.4% of 400,000 active; further: on the % scale 0 is the no-effect control and ±100 the full control effect; nearly all actives have a fitted effect of over 60% in size
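72 h, 37 °C compound treatment of KB-3-1 parental cells; CellTiter-Glo added, 10 min, luminescence read. Data corrected against DMSO-only plates and normalized before curve fitting.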
KB-V1 cytotox: KB-V1 MDR subline cytotoxicity; 3.4% of 400,000 active; AID 1347076; Potency, µM (series often up to 46.1 µM), most hits filed as cytotoxic; KB-V1 MDR cells viability, CellTiter-Glo, 72 h; further: on the % scale 0 is the no-effect control and ±100 the full control effect; nearly all actives have a fitted effect of over 60% in size
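Cytotoxicity toward P-gp-expressing KB-V1 cells was determined as loss of CellTiter-Glo luminescence after 72 h at 37 degrees C. Compounds were tested in quantitative HTS format across a concentration range, with curves fitted to normalized data.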
MCF10A rerep: inducers of DNA re-replication in MCF 10A breast cells. Potency, µM (highest dose often 46.1 µM), inactives show at the top dose activity, positive = re-replication, most hits filed as activators. MCF 10A DNA re-replication, Hoechst nuclear intensity, 48 h. 2.9% of 350,000 active. AID 624296; further: % of control where 0% means no effect; nearly all actives have a fitted effect of over 50% in size
SW480 rereplic: inducers of DNA re-replication in SW480 colon cancer cells; SW480 DNA re-replication, Hoechst DNA content imaging, 48 h; 1.8% of 340,000 active; Potency, µM (doses to about 46.1 µM), inactives show at the top dose re-replication activation, actives largely listed as activators; further: % of control where 0% means no effect; nearly all actives have a fitted effect of over 55% in size
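Compounds, transferred as 23 nL by pin tool, were incubated with cells for 48 hr; DNA content per nucleus was then quantified by Hoechst staining and fluorescence plate imaging.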
* marks the source's active call; other numbers are inactive results; i = inactive; ? = inconclusive; / = no result shown; [ ] = another dose, or the depositor's remark. This is a sample that favours compounds with a hit; in the whole collection about 8.1% have one here. The call rests on the fitted dose curve; in most records, active means well fitted curve in the direction sought with a large enough effect; inconclusive means small, poorly fitted or top-dose-only effect, or another doubt; inactive means no such curve, though single readings can be large; an effect the other way counts as inactive or inconclusive. Potency means the concentration at half of the fitted maximal effect.

SMILES	ELG1 DNA repair	KB-3-1 cytotox	KB-V1 cytotox	MCF10A rerep	SW480 rereplic
COc1ccc(NC(=O)CSc2nc3sc(C)c(C)c3c(=O)n2Cc2ccco2)cc1	-1%	i	?	15µM*	?
O=C(Nc1nc2ccc(F)cc2s1)c1cccc(S(=O)(=O)N2CCc3ccccc32)c1	?	?	2.9µM*	-32%	-34%
COc1ccc(CN2[C@@H](CC(=O)O)c3ccccc3S2(=O)=O)cc1	/	i	?	-9%	1%
C[C@H]1CN=C(N(C)C)N1CC1CCCCC1	4%	i	i	3%	-1%[9.22 µM]
CCNC(=O)C1(C)CCCN(CCOc2ccc(OC)cc2)C1 (stereo unspecified)	/	i	i	/	/
Cc1cc(CN(Nc2ccccc2)c2ccccc2)cc(C)n1	/	i	?	/	/
CCn1cc(C(=O)NCCCOC)c(=O)c2cc(S(=O)(=O)N(C)C3CCCCC3)ccc21	?	?	i	3%	-9%
CC(=O)Nc1cccc(-c2ccnc3c2CC(C(=O)NCc2ccco2)O3)c1 (stereo unspecified)	/	5.8µM*	i	/	/
COc1cccc(NC(=O)CN(C)C(=O)CCNS(=O)(=O)c2ccc(C)cc2)c1	-3%	i	i	1%	-27%
O=C(Nc1ccccc1[N+](=O)[O-])c1csnn1	/	i	i	/	/
Oc1ccccc1OCc1nc2ccccc2s1	?	i	i	0%	-8%
Cc1ccc(S(=O)(=O)N(CC(=O)Nc2ccc3c(c2)OCO3)c2cc(Cl)cc(Cl)c2)cc1	/	i	i	/	/
O=C(Nc1ccc2nc(SCc3ccc(Cl)cc3)sc2c1)c1ccccc1C(=O)N1CCOCC1	?	i	i	6.5µM*	3%
Cc1ccccc1-c1nc(CS(=O)(=O)CC(=O)NCCCc2ccccc2)c(C)o1	/	i	i	/	/
COc1cc(CNc2ncnc3c2ncn3[C@H]2CN(Cc3ccc(Cl)cc3)C[C@@H](CO)O2)cc(OC)c1OC	/	i	i	/	/
COc1ccccc1Nc1ncccc1C(=O)O	7%	i	i	1%	-9%
CCn1c(=O)c2ccccc2n(Cc2ccccc2C)c1=O	10%	i	i	-4%	13%
CSc1ccccc1C(=O)NCCSc1ccccc1	?	i	18µM*	20%	-2%
N/N=C1\CCCc2c1[nH]c1ccc([N+](=O)[O-])cc21	?	?	4.6µM*	-14%	?
Cc1cc(C)c(S(=O)(=O)N2CCCCC2CCNC(=O)C(=O)NCc2cccnc2)c(C)c1 (stereo unspecified)	-18%	i	8.2µM*	5%	-6%
Cc1ccc(NC(=O)C2CC(=O)Nc3nc4ccccc4n32)c(C)c1 (stereo unspecified)	6%	i	i	-19%	18µM*
OC(CCCC(O)c1ccccc1)c1ccccc1 (stereo unspecified)	/	i	i	-1%	-1%
O=C(/C=C/c1ccc([N+](=O)[O-])s1)N1CCCC1	15µM*	?	?	-1%	12µM*
COc1ccc2nc(N/C(N)=N/S(C)(=O)=O)nc(C)c2c1	?	8.2µM*	2.1µM*	?	-2%
Cc1cccc2cc(C#N)c(NCCCNS(=O)(=O)c3ccc(Cl)cc3)nc12	?	?	9.2µM*	?	16µM*
SMILES	ELG1 DNA repair	KB-3-1 cytotox	KB-V1 cytotox	MCF10A rerep	SW480 rereplic
O=c1c2cnn(-c3ccccc3)c2nc(-c2ccco2)n1-c1ccccc1	6.3µM*	15µM*	5.2µM*	?	-1%
CC(=O)c1c(C)[nH]c(C(=O)CN2CCN(S(=O)(=O)c3ccc(C(C)C)cc3)CC2)c1C	?	?	i	-3%	24%
CCOC(=O)C1=C(C)N=c2s/c(=C\c3ccc(O)c([N+](=O)[O-])c3)c(=O)n2C1c1ccccc1OC (stereo unspecified)	-29%	?	?	?	17%
CSc1ccccc1NC(=O)CN(C)C(=O)/C=C/c1ccccc1	-1%	i	i	6%	-11%
CC(C)(C)NC(=O)COc1coc(CN2CCN(C(=O)c3ccco3)CC2)cc1=O	-2%	i	i	-3%	-9%
CCc1cccc(C)c1NC(=O)c1cc(CN2CCCC2)on1	/	i	i	/	/
CC(=O)N1CCN(C(=O)COC(=O)CNC(=O)c2ccc(C)cc2)CC1	?	i	?	?	-12%
CSc1cccc(NC(=O)N2CCN(c3cc(-c4noc(C)n4)ccc3C)CC2)c1	/	i	?	/	/
CCOC(=O)CNC(=O)N1CCCC(C(=O)c2cccc(Cl)c2)C1 (stereo unspecified)	10%	i	i	2%	14%
O=C(Nc1ccc(OCC(=O)N2CCOCC2)cc1)c1cncc(Br)c1	9.2µM*	?	i	-1%	-695%
Cc1nn(Cc2cccc(C(=O)Nc3ccn(Cc4c(F)c(F)cc(F)c4F)n3)c2)c(C)c1[N+](=O)[O-]	21µM*	?	?	7%	11%
COc1ccc(NC(=O)C(=O)NCCC2CCCCN2S(=O)(=O)c2ccccc2)cc1 (stereo unspecified)	?	4.6µM*	?	?	15µM*
CCC1=NN(C(=O)Cc2ccc(OC)c(OC)c2)C(O)(C(F)(F)F)C1 (stereo unspecified)	-2%	i	15µM*	-1%	-21%
CCCCc1c(C)nc(Nc2ccc(OC)cc2)[nH]c1=O	6%	i	23µM*	-1%	?
O=C(Nc1ccccc1[N+](=O)[O-])c1cc(S(=O)(=O)N2CCOCC2)cs1	?	/	/	23µM*	?
CN1CCN(C(=O)CSc2nc(-c3cccs3)cc(-c3cccs3)c2C#N)CC1	?	?	?	21µM*	?
Cc1cc2ncn(CCOc3ccccc3)c2cc1C	?	i	23µM*	19%	-60%
Cc1onc(-c2ccccc2)c1C(=O)Nc1cc(C(F)(F)F)ccc1N1CCOCC1	?	5.8µM*	5.2µM*	5µM*	11µM*
CC(=O)Oc1ccc(C(=O)Nc2cccc(C(=O)c3cccc(NC(=O)c4ccc(OC(C)=O)cc4)c3)c2)cc1	23µM*	?	i	?	?
CCc1ccccc1CC1CN(Cc2ccccc2)Cc2ccccc2N1c1ccc(OC)cc1 (stereo unspecified)	/	i	i	/	/
Cc1ccc(Nc2cc(C(=O)NCCCN3CCOCC3)c3ccccc3n2)cc1C	?	i	i	10µM*	?
COCCC(=O)N1CCC(Oc2ccc(C(=O)NCCn3cccn3)cc2)CC1	7%	/	/	12%	-2%
Cc1ccccc1NC(=O)CN1C(=O)S/C(=C\c2ccc(-c3cc(C(=O)O)ccc3C)o2)C1=O	7%	i	?	?	9%
N#Cc1cc([N+](=O)[O-])ccc1NC(=O)COC(=O)C1CCC(=O)N1 (stereo unspecified)	0%	i	i	-6%	-2%
NC(=O)c1cc2c3ccccc3ccn2c1-c1ccccc1	?	1.2µM*	0.65µM*	?	0.73µM*
COc1ccc(C(=O)Nc2ccc(NC(=O)c3cccs3)cc2)cc1OC	/	i	i	/	/
Cn1ncc(N=Cc2ccccc2)c1C(N)=O	13%	i	?	1%	-1%
